According to ChEMBL document CHEMBL3433997, “St. Jude Leishmania screening dataset” (2016):

Columns and labels:
Type in all cases: functional
[1] = target: Solute carrier family 2, facilitated glucose transporter member 1 (Homo sapiens) (UniProt P11166); test: ST_JUDE_LEISH: Cytotoxicity at 2uM final concentration against transgenic Leishmania Mexicana promastigotes LmGLUT1 that are glucose transport deficient and complemented with the human glucose transporter GLUT1. Activity is measured by DNA content using SYBR green in vitro
Sequence of Solute carrier family 2, facilitated glucose transporter member 1 (Homo sapiens) (P11166 whole entry): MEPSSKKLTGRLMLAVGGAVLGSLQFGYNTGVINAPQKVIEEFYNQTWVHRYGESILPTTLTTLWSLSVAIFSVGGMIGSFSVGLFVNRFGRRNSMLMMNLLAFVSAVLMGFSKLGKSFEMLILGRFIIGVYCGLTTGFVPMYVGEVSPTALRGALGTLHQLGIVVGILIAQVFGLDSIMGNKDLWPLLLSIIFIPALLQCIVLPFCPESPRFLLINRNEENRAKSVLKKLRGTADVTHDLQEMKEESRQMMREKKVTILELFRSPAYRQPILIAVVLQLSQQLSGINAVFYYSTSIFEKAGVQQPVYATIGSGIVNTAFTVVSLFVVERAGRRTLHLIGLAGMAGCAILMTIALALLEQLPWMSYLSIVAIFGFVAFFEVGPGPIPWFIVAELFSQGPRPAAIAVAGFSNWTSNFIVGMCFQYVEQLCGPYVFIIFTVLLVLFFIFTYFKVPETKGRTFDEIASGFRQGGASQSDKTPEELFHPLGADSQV

[2] = target: Hexose transporter 1 (Plasmodium falciparum) (UniProt O97467); test: ST_JUDE_LEISH: Cytotoxicity at 2uM final concentration against transgenic Leishmania Mexicana promastigotes LmPfHT that are glucose transport deficient and complemented with the Plasmodium falciparum hexose transporter. Activity is measured by DNA content using SYBR green in vitro
[3] = target: Glucose transporter (Leishmania mexicana) (UniProt O61059); test: ST_JUDE_LEISH: Cytotoxicity at 2uM final concentration against transgenic Leishmania Mexicana promastigotes LmGT2 that are glucose transport deficient and complemented with the L. Mexicana glucose transporter 2. Activity is measured by DNA content using SYBR green in vitro

SMILES | inhibition [1] [%] | inhibition [2] [%] | inhibition [3] [%]
O=C(C=Cc1ccc(Cl)c(Cl)c1)NCCCCCN1CCCC(CCCNC(=O)c2cccs2)C1 (configuration not stated) | 6.06 | 3.58 | 5.16
Cc1cc(OCCCN2CCCC2)ccc1NC(=O)COc1ccc(Cl)cc1C(=O)c1cc(C#N)cc(C(F)(F)F)c1 | 73 | 11.6 | 10.3
CCc1cc(N2CCN(c3ccccc3F)CC2)nc(SCc2ccc(C(=O)NC3CC3)o2)n1 | 2.82 | 1.67 | 2.15
COc1cccc(Cn2ccc3c4c(N)nc(N)nc4ccc32)c1 | 94.3 | 96 | 85.1
O=c1cc(NCCCNCc2cc3c(Cl)cccc3s2)[nH]c2ccccc12 | -1.61 | -0.8 | -2.02
Cc1cc(N/N=C/c2ccccc2[N+](=O)[O-])c2ccccc2n1 | 3.96 | 5.28 | 2.51
Cc1cccc2nc(O)c([N+](=O)[O-])c(O)c12 | 2.09 | 1.72 | 2.14
CCOc1ccc(C(=O)Nc2cc3c(c(C(F)(F)F)c2)CCNC3)cc1Cl | 7.38 | 4.16 | 5.38
CCCNc1nc(Nc2ccccc2C)nc2ccccc12 | 38.1 | 33.5 | 13.8
Cc1cc(N[C@@H](CC(C)C)C(=O)NCc2cccs2)nc(Nc2ccccc2)n1 | 5.66 | 3.95 | 2.84
CC(=O)Nc1ccc2[nH]cc(C3CCN(CCC4CCN(C(=O)/C=C/c5ccc(Cl)c(Cl)c5)CC4)CC3)c2c1 | 8.34 | 7.25 | 5.15
Oc1ccc(CCNc2nc(NCc3ccc4cc(Cl)ccc4c3)nc(N3CCNCC3)n2)cc1 | -0.16 | 1.41 | 0.67
CCN(CC)c1ccc(C(c2ccc(N(CC)CC)cc2)c2cccc([N+](=O)[O-])c2)cc1 | 15.2 | 13.8 | 11.1
Nc1nc(Cc2ccc(Cl)cc2)nc(Cc2ccc(Cl)cc2)n1 | -3.43 | -1.17 | 5.85
Cc1nc(-c2ccc(-c3ccc(C(=O)Nc4ccc(Cl)c(N5CCN(C)CC5)c4)cc3)c(C)c2)no1 | 8.11 | 7.83 | 8.29
NCc1ccc(-c2ccc3c(N)nccc3c2)cc1 | -3.43 | 0.57 | 0.41
CNCCNCc1ccc(-c2ccc(-c3nc4cc(F)ccc4[nH]3)cc2)cc1 | 0.55 | 0.64 | 0.13
Cc1cccc(OC(C)C(=O)Nc2cc(C(F)(F)F)ccc2N2CCOCC2)c1 (configuration not stated) | 2.38 | 3.02 | 6.44
Cc1cc(N2CCCC2)nc(Nc2ccc(NC(=O)c3ccccc3C)cc2)n1 | -1.05 | 6.45 | 0.46
CCCC(C)Nc1nc(C)cc(N[C@@H](CC(C)C)C(=O)NCc2cccc(F)c2)n1 (some centres not stated) | 4.43 | 5.69 | 3.7
COc1ccc(NC(=O)/C=C/c2ccccc2Cl)cc1OCCN1CCC(N2CCN(C)CC2)CC1 | 4.65 | 6.39 | 0.87
Cc1cccc2nc(-c3cccc(-c4cccc(CNCCc5ccncc5)c4)c3)[nH]c12 | -1.47 | 1.2 | -1.48
COc1ccc2nc(C)cc(NCc3ccc4ccccc4c3)c2c1 | 12.8 | 9.9 | 5.11
O=C(Cc1ccccc1)NC(c1ccco1)c1cc(Cl)c2cccnc2c1O (configuration not stated) | -0.34 | -0.27 | -0.18
O=C(/C=C/c1ccc(Cl)c(Cl)c1)NCCCCCN1CCCC(CNS(=O)(=O)c2ccc(F)cc2)C1 (configuration not stated) | -1.15 | -0.91 | 1.39
O=C(Nc1ccc(Cl)cc1)c1cc(Cl)ccc1NC(=O)C1CCc2ccccc2O1 (configuration not stated) | 5.48 | 2.53 | 1.56
O=C(Cc1ccc[n+]([O-])c1)Nc1cccc(-c2cccc(-c3nc4cc(F)ccc4[nH]3)c2)c1 | 1.61 | 1.76 | 4.13

SMILES | inhibition [1] [%] | inhibition [2] [%] | inhibition [3] [%]
COc1cc2c(cc1OCCN1CCC(N3CCCC3)CC1)N(C(=O)/C=C/c1ccccc1Cl)CC2 | 1.15 | 2.02 | 2.99
Cc1nnsc1C(=O)Nc1cccc(-c2cccc(-c3nc4cc(C(F)(F)F)ccc4[nH]3)c2)c1 | 6.42 | 6.2 | 6.93
COc1ccc2cc(C(=O)Nc3ccc4c(c3)CCN(C3CCC3)CC4)ccc2c1 | -2.16 | 2 | 3.8
O=C(Nc1ccc(-c2ccc(-c3nc4ccccc4[nH]3)s2)cc1)c1ccncc1 | 12.7 | 8.04 | 5.66
CCC(CCON1C(N)=NC(N)=NC1(C)C)c1ccc(Cl)cc1 (configuration not stated) | 4.18 | 1.03 | 2.41
O=C(Nc1ccc(Cl)cc1)Nc1ccc2c(c1)N1CCN=C1S2 | -0.81 | -1.2 | 5.02
CC(C)CNCc1cccc(-c2ccccc2CN(C(=O)NCCc2ccccc2)C2CCN(Cc3ccccc3)CC2)c1 | 13.1 | 11.4 | 8.25
O=C(Nc1cccc(CN2CCN(C(=O)c3ccccc3)CC2)c1)c1ccco1 | 3.67 | 3.78 | 7.1
Cc1cccc(CN2CCCN(Cc3ccc(C(=O)Nc4ccc(Cl)cc4)cc3)CC2)c1 | 11.2 | 11.3 | 7.83
NCc1ccc(CNCc2ccc(-c3ccc(-c4nc5cc(F)ccc5[nH]4)cc3)cc2)cc1 | 10.3 | 5.39 | 5.05
Cc1cc(=NN=CC=Cc2ccccc2)c2ccccc2[nH]1 | 1.28 | 2.74 | 0.81
O=C(NCCc1ccccc1)N(Cc1ccc(-c2cccc(CN3CCNCC3)c2)cc1)C1CCN(Cc2ccccc2)CC1 | 1.57 | 1.61 | 0.74
Cc1ccc2nc(-c3ccc(/C=C/C(=O)NC4CCN(Cc5ccccc5)CC4)cc3)[nH]c2c1C | 8.42 | 8.63 | 9.58
Cc1cccc2nc(-c3ccc(-c4ccc(CN5CCC(N)C5)cc4)s3)[nH]c12 (configuration not stated) | -3.3 | 0.94 | -2.11
COc1ccc(N2CCN(CCCCNC(=O)c3ccc(NC(=O)c4cc(C(F)(F)F)cc(C(F)(F)F)c4)cc3)CC2)c(OC)c1 | 1.62 | 1.33 | 1.33
Cc1ccc(C2CC(c3cccs3)=NN2C(=O)c2ccc(Br)o2)cc1 (configuration not stated) | 3.24 | 1.47 | 2.89
CCN1CCN(c2cc(C)c3cc(NC(=O)c4cccc(Cl)c4)ccc3n2)CC1 | 7.2 | 9.24 | 8.84
Cc1nc2ccc(F)cc2n1C1CCN(C(=O)Cc2ccc(F)c(F)c2)CC1 | -1.6 | -1.91 | 1.89
O=C(Nc1ccccc1)N(Cc1cccc(-c2ccc(CNCCc3ccccc3)cc2)c1)C1CCN(Cc2ccccc2)CC1 | 0.46 | -0.56 | 0.13
CN(C)CCNCc1ccc(-c2ccc3c(Nc4ccc(Cl)cc4F)ccnc3c2)o1 | 1.23 | 0.82 | -1.76
CN(C)c1ccc(-c2ccc(C(=O)NC3CCN(Cc4ccccc4)CC3)s2)cc1 | 1.65 | 0.56 | 1.83
Cc1cc(C2CCN(CCCCNC(=O)c3ccc(-c4ccc(C#N)cc4)cc3)CC2)c(C)cc1OCCO | 10 | 12.3 | 9.78
CCCCCCN1CCC(NCc2ccc(C)cc2)CC1 | 12.6 | 16 | 17.6
Cc1cc(C(=O)CN2C(=O)NC(C)(c3cccc4ccccc34)C2=O)c(C)n1Cc1ccco1 (configuration not stated) | 6.55 | 6.14 | 4.09
Oc1ccc(CCNc2nc(N/N=C/C=C/c3ccc(Cl)cc3)nc(N3CCNCC3)n2)cc1 | 0.83 | 1.74 | 0.91
CCCCCCCCCCN1C(=O)C2C(CCCCNC(C)=O)NC3(C(=O)N(Cc4ccc(C(C)(C)C)cc4)c4ccccc43)C2C1=O (configuration not stated) | 9.76 | 9.32 | 3.53
CCc1ccc(C2CCN(CCCCNC(=O)c3ccc(-c4ccc(Cl)cc4)cc3)CC2)c(O)c1 | 0.23 | 2.44 | 2.8
